# About 83,000 compounds went through this panel and 20% of them were active in at least one assay; those are over-represented in the sample as a whole.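 Each cell line was grown in a 96-well plate and treated with one concentration of compound for 48 hours. Values below 10 were considered active.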 Active and inactive are the calls of the source.
# System: SN12C renal
# Experiment: NCI-60 one-dose screen, 48 h (100 = growth as untreated, 0 = no growth, -100 = all killed)
# Conditions: 10 µM
# Procedure: Growth inhibition of the SN12C human tumor cell line is measured as a screen for anti-cancer activity. Cells are grown in 96 well plates and exposed to the test compound for 48 hours. Compounds are tested at a single concentration, which is 10^-5 M for most compounds. The reported endpoint is percent growth (GI% or GIPRCNT), where numbers from 0 - 100% represent growth inhibition, and numbers from -100% - 0 represent cell death. For example, a value of 40 represents 60% growth inhibition. A value of 0 means no net growth occurred over the course of the experiment. A value of -40 indicates 40% of cells at the beginning of the experiment died by the end of the experiment. A value of -100 means all cells are dead at the end of the experiment.
# NCI-60 Human Tumor Cell Lines Screen was performed using the standard one-dose NCI protocol, which is described in more detail at https://dtp.cancer.gov/discovery_development/nci-60/default.htm.
# Compounds with GIPRCNT values below 10 were considered active. Activity score was based on GIPRCNT using the following formula: […]
# Score is 0 for GIPRCNT values of 100 or above, 50 for GIPRCNT values of 0, and 100 for GIPRCNT values of -100.
row,SMILES,growth
1,COc1cc(C(=O)n2nc(N)c3c(C)cc(C)nc32)cc(OC)c1OC,79.8% (inactive)
2,N#C/C(=C/c1cc([N+](=O)[O-])ccc1Cl)C(N)=O,98.8% (inactive)
3,COc1cc(C2C(C#N)=C(c3c[nH]c4ccccc34)Nc3nc(N)[nH]c(=O)c32)cc(OC)c1OC (stereo not given),90.9% (inactive)
4,c1ccc(COCC[P+](c2ccccc2)(c2ccccc2)c2ccccc2)cc1,5.38% (active)
5,CCOC(=O)CNC(=O)Nc1ccc(Oc2ccc(NC(=O)NCC(=O)OCC)cc2)cc1,94.7% (inactive)
6,COc1ccc(C2C=C(c3ccc(Cl)c(Cl)c3)N=C3SC(C)=CN32)cc1 (stereo not given),99.6% (inactive)
7,Oc1ccccc1-c1nnc(Cn2c(Cc3cccc4ccccc34)nc3ccccc32)o1,94.5% (inactive)
8,O=[N+]([O-])c1ccc(S(=O)(=O)OCCCCOS(=O)(=O)c2ccc([N+](=O)[O-])cc2)cc1,97% (inactive)
9,COc1c(-c2c3sc(=O)[nH]c3nc3c2c(=O)[nH]n3C(C)C)cc2c(c1OC)OCO2,95.5% (inactive)
10,COc1ccccc1Cn1cc2c(c1-c1ccccc1)CCc1cnoc1-2,50.2% (inactive)
11,COc1ccc(C2CC(c3ccc(-c4ccccc4)cc3)=NN2c2ccc(S(N)(=O)=O)cc2)cc1 (stereo not given),52.6% (inactive)
12,C/C(=N/NC(=O)c1sc(=S)n(C)c1N)c1cc2cc(Cl)ccc2o1,90.8% (inactive)
13,O=C(Nc1cccc(F)c1)Nc1cccc(Cl)c1,87.4% (inactive)
14,C#Cc1ccc(-n2c(/C=C/c3cc(OC)c(OC)c(OC)c3)nc3ncccc3c2=O)cc1,82.1% (inactive)
15,CCCCCC(=O)N1c2ccccc2NC2=C(C(=O)CC(c3ccc(OC)c(OC)c3)C2)C1c1ccc(C(F)(F)F)cc1 (stereo not given),62% (inactive)
16,Cc1cc(Cl)ccc1Nc1nc(C(F)(F)F)ccc1C(=O)N/N=C/c1ccccc1Cl,19.6% (inactive)
17,CCc1nn2c(-c3cc(OC)c(OC)c(OC)c3)c(-c3cc(OC)c(OC)c(OC)c3)nc2s1,85.9% (inactive)
18,COC(=O)CCCCCCCCC(C)c1ccc(C(C)=O)cc1 (stereo not given),110% (inactive)
19,Cc1ccc(Cl)cc1Nc1nc(C(F)(F)F)ccc1C(=O)N/N=C/c1c(Cl)cccc1Cl,9.96% (active)
20,CCOC(=O)C1=C(Nc2ccc(OC)cc2)C(N)=NC1=N,57% (inactive)

row,SMILES,growth
1,COc1ccc(NC(=O)c2sc3nc4c(cc3c2N)C(O)CCC4)cc1 (stereo not given),99.8% (inactive)
2,CC(=O)Oc1c(C)c(C)c2c(c1C)CCC(C)(CC(=O)OCCCCCCCCCCC[P+](c1ccccc1)(c1ccccc1)c1ccccc1)O2 (stereo not given),-82.3% (active)
3,Cc1[nH]nc2c(=S)[nH]c(=O)[nH]c12,105% (inactive)
4,COc1cc(Cn2c(-c3ccccc3)c(Cl)c3c2-c2oncc2CC3)cc(OC)c1,92% (inactive)
5,FC(F)(F)c1ccc(-c2nc(-c3nc4cc(Cl)c(Cl)cc4[nH]3)c3ccccn23)cc1,84.4% (inactive)
6,CCCCCCCCCCCCCC[n+]1ccccc1,-41.8% (active)
7,CCOC(=O)c1ccc(NC(=O)Nc2nncs2)cc1,31.2% (inactive)
8,COc1ccc(-c2nc(-c3nc4ccc(C)cc4[nH]3)c3ccccn23)cc1,44.9% (inactive)
9,CCCCCCCCCCCC(=O)NCCCN(C)C,86.6% (inactive)
10,COc1ccc(-c2n/c(=C\c3c(O)[nH]c4ccccc34)cc3c2=Nc2ccccc2-3)cc1,91.6% (inactive)
11,C/C=C\COc1cc(C)c(Cl)cc1Cl,94.7% (inactive)
12,CCN1CCN(c2nc(NNC(=O)c3cccc(OC)c3)nc(N3CCN(C(c4ccccc4)c4ccccc4)CC3)n2)CC1,61% (inactive)
13,Cc1cn(C(=O)/C(Cl)=C(/Cl)C(=O)O)c2ccccc12,97.6% (inactive)
14,Cc1cc(/C=C2\SC(=Nc3ccccc3)N(C3CCCC3)C2=O)c(C)n1-c1ccc(Cl)cc1,-51.4% (active)
15,O=C1c2cc(Cl)ccc2-c2c(O)cc(Cl)cc21,72.2% (inactive)
16,COc1cc2c3c(cccc3c1)C(=O)N(CCN1CCCC1)C2=O,29.7% (inactive)
17,CC(C)c1ncc(CO)n1Cc1c(Cl)cccc1Cl,113% (inactive)
18,COc1cc(OC)cc(-c2n/c(=C\c3c(O)[nH]c4ccc(OC)cc34)cc3c2=Nc2ccccc2-3)c1,107% (inactive)
19,O=C1/C(=C/c2ccc(O)cc2)Oc2ccc(Cl)cc21,84.6% (inactive)
20,CC(=O)Oc1ccc(C2=Cc3ccc(OC(C)=O)cc3OC2C)cc1 (stereo not given),66.9% (inactive)

# — PubChem BioAssay (NCI)
